The list is not random: actives were taken first. Their share in the collection is about 2.4%.
POLB inh: DNA polymerase beta (human) inhibition | P06746 | Pol beta primer extension/strand displacement, fluorescence kinetic | Potency, µM (titrated, usually from 114 µM), usual class: inhibitors | 340,000 compounds, 1.3% hits | AID 485314
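Reaction started by 50 nM substrate onto compound-treated Pol beta (10 nM, 15 min preincubation, room temperature); plates read at 0 min and 10 min. Normalized concentration-effect data fitted by four-parameter Hill equation.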
FEN1 inh: blocks human flap endonuclease 1 | AID 588795 | Potency, µM (top dose mostly 114 µM), most hits filed as inhibitors | Recombinant FEN1 flap cleavage, fluorescence, 15 min | 390,000 compounds, 0.35% hits | P39748; also: nearly all actives have a fitted effect of over 65% in size
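With each library titrated from low to high concentration, compounds met 10 nM FEN1 for 15 min at room temperature before 50 nM substrate was added; readings at 0 and 15 min fed four-parameter Hill curve fits.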
Pol eta inh: inhibitors of human DNA polymerase eta | Q9Y253 | recombinant Pol eta, fluorescent DNA replication assay | Potency, µM (doses to about 114 µM), actives largely listed as inhibitors | 390,000 compounds, 1.2% hits | AID 588591
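Pol eta (10 nM) was preincubated with compounds for 15 min at room temperature, after which fluorescent replication substrate (50 nM final) was added to start the reaction. Fluorescence was read kinetically at 0 and 10 min.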
TDP1 block: inhibitors of human tyrosyl-DNA phosphodiesterase TDP1. recombinant TDP1, AlphaScreen DNA substrate cleavage. Potency, µM (series often up to 130 µM), actives largely listed as inhibitors. 350,000 compounds, 0.28% hits. AID 485290; also: nearly all actives have a fitted effect of over 40% in size
Target sequence (Q9NUW8 whole entry, looked up): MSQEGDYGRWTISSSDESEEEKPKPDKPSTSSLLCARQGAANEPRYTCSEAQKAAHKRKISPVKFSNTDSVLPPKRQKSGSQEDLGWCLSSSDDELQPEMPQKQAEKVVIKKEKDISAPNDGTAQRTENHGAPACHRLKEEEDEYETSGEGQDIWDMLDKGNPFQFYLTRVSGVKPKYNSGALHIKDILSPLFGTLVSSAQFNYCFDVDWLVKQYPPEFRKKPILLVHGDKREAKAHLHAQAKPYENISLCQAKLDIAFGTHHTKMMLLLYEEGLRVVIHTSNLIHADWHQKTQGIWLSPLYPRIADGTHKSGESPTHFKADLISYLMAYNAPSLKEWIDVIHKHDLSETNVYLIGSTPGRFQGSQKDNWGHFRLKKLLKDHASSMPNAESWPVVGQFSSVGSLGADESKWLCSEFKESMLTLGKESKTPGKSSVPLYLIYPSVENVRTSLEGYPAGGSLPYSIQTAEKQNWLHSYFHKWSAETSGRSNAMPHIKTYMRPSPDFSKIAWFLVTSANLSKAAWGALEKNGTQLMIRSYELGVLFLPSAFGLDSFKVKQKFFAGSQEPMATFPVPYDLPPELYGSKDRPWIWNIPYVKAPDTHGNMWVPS
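E. coli-derived human Tdp1, 1 nM final. Cpd preinc 15 min RT; substrate 15 nM final, 5 min RT; AS bead mix 10 ug/ml final, 10 min RT. Signal loss = tyrosine-FITC cleavage. No-enzyme wells = max signal.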
Pol iota inh: inhibitors of human DNA polymerase iota; Q9UNA4; Pol iota fluorescent replication assay, 10 min; Potency, µM (titrated, usually from 115 µM), actives largely listed as inhibitors; 390,000 compounds, 1% hits; AID 588590
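Pol iota at 10 nM preincubated 15 min with compounds at room temperature; reaction started with fluorescent substrate, 50 nM final. Fluorescence read kinetically at 0 and 10 min; buffer-only wells as negative control.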
POLK inh: DNA polymerase kappa (human) inhibition; 400,000 compounds, 0.53% hits; Potency, µM (top dose mostly 107 µM), usual class: inhibitors; purified Pol kappa, fluorescent DNA synthesis assay, 10 min; Q9UBT6
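Here, compound and 10 nM enzyme are combined for 15 min at room temperature; adding 50 nM substrate (final) starts DNA synthesis, tracked by fluorescence at 0 and 10 min against buffer-only wells.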
Hits are given with their value; n = inactive; u = inconclusive; x = not tested or not shown; [ ] = dose if it differs, or a comment. Calls follow the shape of the dose curve; as a rule, active = well fitted curve in the direction sought with a large enough effect; inconclusive = small, poorly fitted or top-dose-only effect, or another doubt; inactive = no such curve, though single readings can be large; an effect the other way counts as inactive or inconclusive.

SMILES | POLB inh | FEN1 inh | Pol eta inh | TDP1 block | Pol iota inh | POLK inh
Cn1c(=O)c(C(=O)COC(=O)c2cc(-c3ccco3)nc3ccccc23)c(N)n(Cc2ccccc2)c1=O | u | x | x | n | x | x
CCOC(=O)C1CCCN(C(=O)c2ccccc2NC(=O)c2nsc3ccccc23)C1 (stereo unspecified) | n | n | n | n | n | n
CC(C)(C)OC(=O)N1CCC(c2nnc(SCc3ccccc3)o2)CC1 | n | n | n | n | n | n
Cc1cccc(/C(N)=N/OC(=O)c2ccoc2C)c1 | n | n | n | x | n | n
S=c1[nH]nc(-c2cc(-c3ccccc3)n[nH]2)n1/N=C/c1ccc(Cl)c(Cl)c1 | 22µM | u | u | 79µM | u | u
COCCC(=O)N1CCc2c([nH]c3ccccc23)C1C(C)(C)C (stereo unspecified) | n | n | n | n | n | n
C[C@H](CO)N1C[C@H](C)[C@@H](CN(C)S(=O)(=O)c2cccc(C#N)c2)OCc2cnnn2CCCC1=O | x | x | n | x | x | x
C#CCOc1ccc(-c2nnc(Nc3cccc(C)c3)c3ccccc23)cc1 | n | u | n | x | u | 89.1µM
CCCOc1ccc(/C=C2\SC(N)=NC2=O)cc1OC | 56µM | n | n | x | u | n
Cc1ccc(C2(COC(=O)C(C)C)CO2)c(OC(=O)C(C)C)c1 (stereo unspecified) | n | n | n | x | n | n
Cc1ccc(N/C(C(Cl)=C(Cl)Cl)=C(/Cl)[N+](=O)[O-])c(C)c1 | n | n | n | n | 15.8µM | n
CN(C)Cc1ccccc1-c1cncnc1NCc1ccccc1 | x | x | x | x | x | n
Cc1cc(-n2nnc3ccccc32)nc2ccccc12 | n | n | n | n | 89µM | n
O=C(c1ccco1)N1CCN(CCCCN2C(=O)c3ccccc3C2=O)CC1 | n | u | n | n | n | n
O=C(c1ccc(COc2c(F)c(F)c(F)c(F)c2F)o1)N1CCN(Cc2ccc3c(c2)OCO3)CC1 | 45µM | n | u | n | u | u
NNC(=O)c1cc(O)c(O)c(O)c1 | 3.2µM | 22µM | n | x | u | 56µM
COc1ccc(CCNC(=O)CCCCn2c(=O)c3ccccc3n(Cc3cc(C)ccc3C)c2=O)cc1OC | n | n | n | n | 79µM | n
CC(Sc1nnc2c(n1)[nH]c1ccccc12)C(=O)NC1CCCCC1 (stereo unspecified) | 45µM | n | n | x | n | n
O=C(c1ccc2c(=O)n3c(nc2c1)CCCCC3)N1CCN(c2ccccc2)CC1 | n | n | n | n | n | n
O=C(CN1C(=O)NC2(CCCCC2)C1=O)Nc1ccccc1Cl | n | n | n | n | 89.1µM | n
COc1ccc(/C=C/C(=O)c2ccc([N+](=O)[O-])o2)cc1OC | x | u | u | x | 8.91µM | n
O=C1NN(c2cccc(Br)c2)C(=O)/C1=C/c1cccs1 | n | n | 79µM | x | u | n
COC/C=C/C1=CC2=CC(=O)C(C)(OC(=O)c3cnc4ccccc4n3)C(=O)C2=CN1c1ccccc1 (stereo unspecified) | u | n | 25µM | n[21 µM] | u | 79µM
S=c1[nH]nc(-c2ccccc2)n1/N=C/C=C/c1ccco1 | 45µM | n | n | n | n | n
COc1cc(C(c2c(C)[nH][nH]c2=O)c2c(C)[nH][nH]c2=O)ccc1OS(=O)(=O)c1ccc(C)cc1 | n | n | n | n | 3.5µM | n
SMILES | POLB inh | FEN1 inh | Pol eta inh | TDP1 block | Pol iota inh | POLK inh
COc1ccccc1Nc1nn2c(=O)c3ccc(C(=O)NCCc4ccccc4)cc3nc2s1 | u | n | 79µM | n | n | n
CC(C)(C)N1C(=O)[C@H]2[C@H]3[C@H](O)[C@H](O)C/C(=N/OCc4ccccc4)[C@H]3CC[C@@H]2C1=O | x | x | x | n[21 µM] | x | x
CCN(CC(=O)Nc1ccc(NC(C)=O)cc1)C(=O)c1cccc(Oc2ccccc2)c1 | x | n | n | n[0.505 µM] | n | n
Cc1ccc(NC(=O)CCn2c(=O)c3cccn3c3ccccc32)c(C)c1 | n | n | n | n | 89µM | n
CCCCc1ccc(NC(=O)COC(=O)c2ccccc2OCC(=O)Nc2ccc(Br)cc2)cc1 | x | n | x | x | n | n
COc1cccc(C2c3c(ncn(-c4ccc(NC(C)=O)cc4)c3=N)Oc3ccc4ccccc4c32)c1 (stereo unspecified) | x | x | x | n | x | x
Cn1cnnc1SCC(=O)Nc1ccc(C#N)cc1 | n | n | n | n | n | n
O=C(CSc1ncn[nH]1)N1N=C2/C(=C/c3ccccc3)CCCC2C1c1ccccc1 (stereo unspecified) | n | n | n | n | n | n
Cc1ccc(C2=NOC(=O)/C2=C\C=C\c2ccccc2)cc1 | u | n | 89µM | n | u | n
O=C(COC(=O)CCNS(=O)(=O)c1ccc(Cl)cc1)NCc1ccco1 | n | n | n | n | n | n
CC(C)OC(=O)c1cn(-c2ccccc2)nc1-c1ccco1 | 40µM | n | u | n | u | u
COc1ccc(Cl)cc1NC(=O)c1cc2c(=O)n3ccccc3nc2s1 | 7.1µM | u | x | n | n | n
CC(=O)OCCNc1cc(SCc2ccco2)c2nonc2c1[N+](=O)[O-] | u | u | u | x | 18µM | 79µM
CCCCCCCCCC[n+]1ccc(/C=C/c2c(C)[nH]c3ccccc23)c2ccccc21 | x | 45µM | x | x | n | u
COc1cc(C(c2c(C)[nH][nH]c2=O)c2c(C)[nH][nH]c2=O)cc(Cl)c1O | n | n | n | n | n | n
Clc1ccccc1OCc1nnc(-c2ccccc2Br)o1 | n | n | n | n | n | n
COc1ccc(C(CC(=O)N2CCCC2)c2c(OC)cc(OC)c3ccc(=O)oc23)cc1 (stereo unspecified) | n | n | n | n | n | n
O=C(COc1ccc(Cl)cc1)OCC(=O)N1CCCCCC1 | 35µM | n | n | n | n | n
Cc1cc[n+](CC#N)cc1 | x | n | x | x | n | n
O=S1(=O)N=C(Oc2ccccc2F)c2ccccc21 | x | x | x | n | x | x
CC(=O)c1ccc(NC(=O)C2CCCN(S(=O)(=O)c3cn(C)cn3)C2)cc1 (stereo unspecified) | n | n | n | n | n | n
Cc1csc(NC(=O)C2CC(=O)N(c3ccc4c(c3)OCCO4)C2)n1 (stereo unspecified) | x | n | n | n | n | n
COc1cc(C(c2c(C)[nH][nH]c2=O)c2c(C)[nH][nH]c2=O)ccc1OC(=O)c1cccc([N+](=O)[O-])c1 | n | n | n | n | 10µM | n
O=C(NC1CCSC1=O)c1cccc(C(=O)NC2CCSC2=O)c1 (stereo unspecified) | 50µM | n | u | n | u | n
O=C(Cc1ccc(S(=O)(=O)N2CCOCC2)s1)N1CCN(c2cccc(C(F)(F)F)c2)CC1 | n | n | n | n | n | n
SMILES | POLB inh | FEN1 inh | Pol eta inh | TDP1 block | Pol iota inh | POLK inh
COc1ccccc1CNC(=O)C(=O)NCCC1CCCCN1S(=O)(=O)c1cccs1 (stereo unspecified) | x | n | n | n | n | 89.1µM
CC(=O)N1CCOc2ccc(S(=O)(=O)NCc3ccc(F)cc3)cc21 | 100µM | n | 56.2µM | 44.7µM | 70.8µM | n
COc1ccc(CN(C)S(=O)(=O)c2nnc(NC(=O)C(C)C)s2)cc1OC | n | n | n | n | n | n
CC(CN1CCN(C/C=C/c2ccccc2)CC1)c1ccccc1 (stereo unspecified) | n | n | n | x | n | n
COc1ccc2nc(NNC(=O)c3cc(=O)c4ccccc4o3)sc2c1 | u | n | 79.4µM | x | n | n
CS(=O)(=O)c1ccc(C(=O)Nc2ccc(-c3nc4ccccc4[nH]3)cc2)cc1 | n | n | n | n | n | n

Screens as filed in PubChem BioAssay.
